Test results published in PubChem BioAssay (NCI).
This is part of a sample that, as a whole, favours compounds with a hit. Of some 83,000 tested, about 20% had one in any assay.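 Note: values are percent growth. 100 is the growth of untreated cells, values between 100 and 0 indicate rising inhibition; between -100 and 0 indicates cell death.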 Unmarked numbers belong to inactive results. Calls of active or inactive are those of the source. How the source made its calls: active means growth percent below 10; inactive means the rest.

Tests used:
Experiment in all cases: NCI-60 one-dose screen, 48 h (100 = growth as untreated, 0 = no growth, -100 = all killed)
Conditions in all cases: 10 µM unless noted
BT-549 breast = system: BT-549 breast
MDA-MB-435 melanoma = system: MDA-MB-435 melanoma
SW-620 colon = system: SW-620 colon
MCF7 breast = system: MCF7 breast
HCT-116 colon = system: HCT-116 colon
HCC-2998 colon = system: HCC-2998 colon
KM12 colon = system: KM12 colon

Row | SMILES | growth (BT-549 breast) | growth (MDA-MB-435 melanoma) | growth (SW-620 colon) | growth (MCF7 breast) | growth (HCT-116 colon) | growth (HCC-2998 colon) | growth (KM12 colon)
1 | CN(CCC#N)C(=O)Nc1ccccc1 | 102% | 107% | 103% | 100% | 109% | 108% | 104%
2 | Cc1cc(Cl)cc(CN(Cc2ccccc2)Cc2c(O)ccc3ccccc23)c1O | 99% | 112% | 105% | 85% | 111% | 91.5% | 99.9%
3 | COc1ccc(-n2cc(-c3ccc(Cl)c(Cl)c3)[nH]c2=O)cc1OC | 94.2% | 99.7% | 73.5% | 84.7% | 90.4% | 96% | 95.3%
4 | Cc1cnc(-c2ccc(-c3ccc(NC(=O)Nc4c(F)cc(F)cc4F)cc3F)c3c2C(=O)NC3)[nH]1 | 55.8% | 14.2% | 10.1% | 22.1% | 14.2% | 60.5% | 11.7%
5 | O=c1[nH]c2ccccc2cc1-c1nc2ccncc2[nH]1 | 91.3% | 82.8% | 88.4% | 57.2% | 63.2% | 93.3% | 22.8%
6 | C=C1C(=O)O[C@H]2[C@H]1CC/C(COC(=O)c1c[nH]c3ccccc13)=C\CC[C@@]1(C)O[C@@H]21 | -37.2% (active) | -82.9% (active) | -61.4% (active) | -52.7% (active) | -86.1% (active) | -80.9% (active) | -47.4% (active)
7 | CN(C)C1=NCCN1 | 97.5% | 110% | 106% | 97.2% | 98.7% | 101% | 100%
8 | CNS(=O)(=O)c1cccc(-c2ccc3c4c(n(C)c(=O)c3c2)-c2ccccc2C4=O)c1 | 76.6% | 74.5% | 46.4% | 18.5% | 36.4% | 90.6% | 40.7%
9 | CCCCc1ccc(N=Nc2ccc(OCC[N+](C)(C)C)cc2)cc1 | 56.4% | 88.6% | 49.6% | 85.1% | 48.7% | 25.6% | 29.9%
10 | CC(C)C[C@H](C(=O)O)N(C)C(=O)[C@@H]1CCCN1C(=O)[C@H](C)OC(=O)[C@H](CCC(N)=O)NC(=O)[C@@H]1CCC(=O)N1 | 94.2% | 106% | 106% | 85.2% | 99.2% | 108% | 100%
11 | COc1ccc(C2=NN(c3ccc(S(N)(=O)=O)cc3)C(c3ccc(Cl)cc3)C2)c(O)c1 (centres undefined) | 84.7% | 47.2% | 76.2% | 28.2% | 24.4% | 60.6% | 41.3%
12 | O=C(Nc1cc(Nc2ncccc2-c2ncnc3nc[nH]c23)ccc1F)c1cc(C(F)(F)F)cc(C(F)(F)F)c1 | -25.2% (active) | 6.76% (active) | 13.1% | -2.67% (active) | -43% (active) | -83.4% (active) | -55.9% (active)
13 | O=C1NC(SCc2ccc(F)cc2)=N/C1=C/c1cccc(OCc2ccc(Cl)cc2)c1 | 87.2% | 88.5% | 54.1% | 64.1% | -10.9% (active) | 92.1% | 88.9%
14 | C=C(C)[C@@H]1CC[C@]2(C(=O)OCCCC[P+](c3ccccc3)(c3ccccc3)c3ccccc3)CC[C@]3(C)[C@H](CC[C@@H]4[C@@]5(C)CC[C@H](OC(=O)C(Cl)Cl)C(C)(C)[C@@H]5CC[C@]43C)[C@@H]12 | -71.6% (active) | -62.3% (active) | 0.909% (active) | 3.36% (active) | -76.3% (active) | -62.8% (active) | -54.8% (active)
15 | O=C(/C(=C/c1ccc([N+](=O)[O-])cc1)SCc1ccc(F)cc1)c1ccc(Cl)cc1 | 84.9% | 43.9% | 1.44% (active) | -21.8% (active) | 0.116% (active) | 84.3% | 19.5%
16 | COc1ccc2c(c1)Oc1nc(N)c(C#N)c(N)c1C2Sc1ccc(SC)cc1 (centres undefined) | 38.9% | 24.2% | -8.99% (active) | -20.7% (active) | 10.2% | 58.9% | 53.3%
17 | CCCCn1c2cc(OCc3cn(-c4ccc(Cl)cc4)nn3)ccc2c2ccnc(C)c21 | 61.7% | 60.2% | 34.2% | 25.8% | 8.91% (active) | 43.8% | 41.9%
18 | COc1ccc2c(c1)Oc1nc(N)c(C#N)c(N)c1C2Sc1ccc(O)cc1 (centres undefined) | 92.4% | 99.5% | 68.6% | 33.6% | 89.6% | 98.5% | 97.9%
19 | O=C1C(=O)c2c(nc3ccc(C(F)(F)F)cn23)-c2ccccc21 | -85.2% (active) | -84.4% (active) | -60.4% (active) | -55.5% (active) | -74.9% (active) | -90.4% (active) | -61.7% (active)
20 | O=C(Nc1ccc(N=Cc2ccccc2O)cc1)NC1C=c2ccccc2=CC1 (centres undefined) | 86.6% | 104% | 105% | 92.6% | 104% | 100% | 103%
21 | CC(=O)Nc1nc2c(c(N)c1C#N)C(c1cccc(Cl)c1)C1=C(CCCC1=O)N2c1sc2c(c1C#N)CCCC2 (centres undefined) | 45.9% | 65.5% | 80.3% | 20.7% | 33.3% | 45.7% | 49.1%
22 | COC(=O)c1nc(-c2ccccc2)oc1S(=O)(=O)n1nc(C)cc1N | 69.8% | 79.6% | 6.13% (active) | 60.2% | 67.9% | 115% | 96.3%
23 | CCc1ccc(OCc2ccccc2C(=O)Nc2ccc3nc(C)cc(N)c3c2)cc1 | -91.9% (active) | -91.2% (active) | -64.3% (active) | -70.2% (active) | -99.3% (active) | -76.8% (active) | -78.9% (active)
24 | COc1ccccc1C(=O)/C=C/c1cc2cccc(OC)c2[nH]c1=O | -3.55% (active) | 6.42% (active) | -6.28% (active) | 13.4% | -15% (active) | -84.7% (active) | -49.1% (active)
25 | S=C(Nc1ccc(Cl)cc1)c1ccccn1 | 94.5% | 106% | 100% | 81.4% | 89.7% | 110% | 100%
26 | COc1cc(-c2csc(NC(=O)Nc3ccc(Cl)cc3)n2)cc(OC)c1OC | 31.9% | 18.1% | 42.1% | 8.71% (active) | 17.8% | 38.9% | 13.4%
27 | Cc1nc2sc(C(=O)Nc3ccccc3Cl)c(N)c2cc1C(C)O (centres undefined) | 78.8% | 5.06% (active) | 57.6% | 48.6% | 67.8% | 84.5% | 56.1%
